Screening data deposited in PubChem BioAssay by Broad Institute.
MITF inhib: blocks MITF activity. TRPM1 promoter luciferase, luminescence, 24 h. inhibition, % (test concentration not listed). 37,000 tested, 0.28% active. AID 2240; in the data active = inhibition above about 85%; inconclusive = no clear call, values can overlap the other calls; inactive = below about 68%;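 also: human melanocyte line stably carrying TRPM1 promoter luciferase reporter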
PD-1 reversal: activators reversing PD-1 mediated T-cell inhibition; primary human CD4 T cells, PD-L1 beads, CellTiter-Glo 96 h; activation, % (concentration not given with the values); 29,000 tested, under 10 active; call rule not given here;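 also: 0% = median vehicle wells and 100% = positive control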
Shh pathway inh: Sonic Hedgehog pathway inhibition | 22,000 tested, 2.1% active | AID 2313 | inhibition, % (no concentration beside the values) | Shh-LIGHT2 Gli-luciferase reporter, 30 h;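 active = mean inhibition across valid replicates above about 65%, limit read from the data; inconclusive = mean under the limit, yet half or more replicates past it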;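 also: pathway switched on by Shh-conditioned medium diluted 1 in 25 in low serum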
NOMO-1 viab: STK33 inhibitor candidate reducing NOMO-1 cell viability. NOMO-1 AML viability, CellTiter-Glo luminescence, 72 h. 37,000 tested, 7.5% active. inhibition, % (concentration not given with the values). AID 2330; in the data active = inhibition above about 80%; inconclusive = no clear call, values can overlap the other calls
* marks the source's active call; other numbers are inactive results; ? = inconclusive; · = no result shown. Compounds with a hit are over-represented: about 7.9% of the library has one in this group of screens.

SMILES | MITF inhib | PD-1 reversal | Shh pathway inh | NOMO-1 viab
C[C@H]1CN([C@@H](C)CO)C(=O)Cc2cc(NC(=O)c3ccncc3)ccc2O[C@H]1CN(C)Cc1ccc(-c2ccccc2)cc1 | 33 | · | 24 | 89*
COc1ccc(CN(C)C[C@@H]2Oc3ccc(NS(=O)(=O)c4ccc(Cl)cc4)cc3CC(=O)N([C@@H](C)CO)C[C@@H]2C)cc1 | -2 | 1 | · | 9
COc1ccc(S(=O)(=O)Nc2ccc3c(c2)C(=O)N([C@H](C)CO)C[C@H](C)[C@H](CN(C)Cc2ccc(-c4ccccc4)cc2)O3)cc1 | 5 | 3 | 46 | 24
C[C@H](CO)N1C[C@H](C)[C@H](CN(C)S(=O)(=O)c2ccc(F)cc2)Oc2c(NC(=O)c3nc4ccccc4s3)cccc2C1=O | 58 | -7 | 9 | 108*
CC1CCc2c(sc3ncnc(SCCO)c23)C1 (stereo unspecified) | -100 | -5 | · | 24
COc1ccc(C(=O)c2ccccc2)cc1 | -19 | -1 | · | -14
CN1CCN(C(=O)CN(c2ccc(I)cc2)S(=O)(=O)c2ccccc2)CC1 | -15 | · | · | 20
COc1cccc(-c2cc(NCc3ccc4c(c3)OCO4)nc(N)n2)c1 | -1 | -25 | ? | 95*
C[C@@H]1CN([C@@H](C)CO)C(=O)c2cc(NS(=O)(=O)c3ccc(F)cc3)ccc2O[C@H]1CN(C)Cc1ccc(Cl)c(Cl)c1 | 24 | -2 | · | ?
COc1cc(OC)cc(C2C(C#N)=C(N)Oc3n[nH]c(-c4cccnc4)c32)c1 (stereo unspecified) | 4 | · | · | 1
CCCCOc1cc(C(=O)NCCN(CC)CC)c2ccccc2n1 | -10 | · | 0 | -9
COc1ccc(CCN2C(=O)CSC2=NC2CC2)cc1OC | -23 | 0 | · | -14
C[C@H](CO)N1C[C@H](C)[C@@H](CN(C)Cc2ccc(-c3ccccc3)cc2)Oc2c(NC(=O)C3CCCCC3)cccc2C1=O | 22 | · | 24 | 52
COc1cccc(OC)c1C(=O)Nc1ccc(C(=O)NCC2CCCO2)cc1 (stereo unspecified) | -2 | 3 | · | 9
O=C(CSc1nnc(-c2cccc(Cl)c2)n1-c1ccccc1)Nc1ccccc1-c1ccccc1 | 61 | -4 | · | 142*
CC(C)NC(=O)Nc1ccc2c(c1)CC(=O)N([C@@H](C)CO)C[C@@H](C)[C@@H](CN(C)Cc1ccc(Oc3ccccc3)cc1)O2 | 25 | -3 | 26 | 89*
COc1ccc(S(=O)(=O)Nc2cccc3c2O[C@@H](CN(C)CC2CCCCC2)[C@H](C)CN([C@@H](C)CO)C3=O)cc1 | 2 | 1 | -67 | 4
C[C@@H]1CN([C@H](C)CO)C(=O)Cc2cc(NC(=O)Nc3ccccc3)ccc2O[C@H]1CN(C)Cc1ccc(-c2ccccc2)cc1 | 1 | 0 | -29 | 4
COc1ccc(S(=O)(=O)Nc2ccc3c(c2)CC(=O)N([C@H](C)CO)C[C@@H](C)[C@H](CN(C)Cc2ccc(Cl)c(Cl)c2)O3)cc1 | 12 | 0 | 37 | 112*
CC(C)NC(=O)Nc1ccc2c(c1)CC(=O)N([C@H](C)CO)C[C@@H](C)[C@@H](CN(C)Cc1ccc(-c3ccccc3)cc1)O2 | 12 | -3 | 9 | 82*
Cc1ccc(S(=O)(=O)N(C)C[C@@H]2Oc3c(NC(=O)CCCCCC(=O)Nc4ccccc4N)cccc3C(=O)N([C@H](C)CO)C[C@@H]2C)cc1 | 30 | 0 | · | 111*
C[C@@H]1CN([C@H](C)CO)C(=O)c2cccc(NC(=O)Nc3ccc(C(F)(F)F)cc3)c2O[C@@H]1CN(C)Cc1ccc(C(=O)O)cc1 | 2 | 1 | -20 | 1
C[C@H]1CN([C@@H](C)CO)C(=O)Cc2cc(NS(=O)(=O)c3cccs3)ccc2O[C@H]1CN(C)Cc1ccc(Oc2ccccc2)cc1 | -3 | 1 | -5 | 70
Cc1cc(N(CC(=O)Nc2cccc(C)c2C)S(C)(=O)=O)ccc1Br | -8 | · | · | -3
COc1cc(O)c(C(=O)c2c(C)cc(O)cc2OC)c(O)c1 | -16 | -12 | 0 | 121*
SMILES | MITF inhib | PD-1 reversal | Shh pathway inh | NOMO-1 viab
C[C@@H]1CN([C@@H](C)CO)C(=O)c2cc(NC(=O)Nc3ccc(C(F)(F)F)cc3)ccc2O[C@H]1CN(C)Cc1ccc(Oc2ccccc2)cc1 | 60 | -7 | 23 | 118*
CC(C)NC(=O)Nc1ccc2c(c1)C(=O)N([C@@H](C)CO)C[C@H](C)[C@H](CN(C)Cc1ccc(-c3ccccc3)cc1)O2 | 13 | 1 | 5 | 9
C[C@H]1CN([C@@H](C)CO)C(=O)c2cccc(NC(=O)C3CCCCC3)c2O[C@@H]1CN(C)CC1CCCCC1 | -3 | · | 10 | ?
CCOC(=O)C1=C(C)NC(C)=C(C(=O)OC)C1c1cccc(Cl)c1Cl (stereo unspecified) | 11 | · | 23 | 27
C[C@@H]1CN([C@@H](C)CO)C(=O)Cc2cc(NC(=O)Nc3ccc4c(c3)OCO4)ccc2O[C@@H]1CN(C)Cc1ccc(C(F)(F)F)cc1 | 1 | 0 | -14 | 95*
C[C@@H]1CN([C@@H](C)CO)C(=O)c2cc(NC(=O)Nc3ccc(F)cc3)ccc2O[C@@H]1CN(C)C(=O)Nc1ccc(C(F)(F)F)cc1 | 30 | -2 | 7 | 105*
Cn1c(SCCCN2C(=O)c3cccc4cccc(c34)C2=O)nnc1-c1ccncc1 | -63 | 0 | · | 13
CCN(CC(=O)Nc1cccc(F)c1)S(=O)(=O)c1ccc(C)cc1 | 3 | 0 | · | 4
Cc1ccc(S(=O)(=O)Nc2ccc3c(c2)C(=O)N([C@@H](C)CO)C[C@H](C)[C@@H](CN(C)Cc2ccc(Cl)c(Cl)c2)O3)cc1 | 6 | -1 | -1 | 106*
CCN(CC(=O)Nc1cccc(SC)c1)S(=O)(=O)c1ccc(C)cc1 | 21 | · | · | 8
Cc1ccc(N(C(C)C(=O)Nc2cc(Cl)ccc2Oc2ccccc2)S(C)(=O)=O)cc1C (stereo unspecified) | 13 | · | · | 58
C[C@@H]1CN([C@@H](C)CO)C(=O)c2cc(N(C)C)ccc2O[C@@H]1CN(C)Cc1ccc(C(=O)Nc2ccccc2N)cc1 | 36 | -3 | · | 110*
Cc1ccc(-c2nc3ccccc3[nH]2)cc1NC(=O)COc1ccccc1[N+](=O)[O-] | 86* | -14 | · | 119*
C[C@@H]1CN([C@@H](C)CO)C(=O)c2cccc(NC(=O)Nc3ccc4c(c3)OCO4)c2O[C@@H]1CN(C)Cc1ccc2c(c1)OCO2 | -20 | -1 | -3 | 29
COc1ccc(/C=C2/C(=O)C(C)(C(C)C)CCC2C)cc1 (stereo unspecified) | -26 | 1 | -20 | 94*
Oc1ccccc1CNCc1ccccn1 | -4 | -3 | · | 115*
C[C@H]1CN([C@@H](C)CO)C(=O)Cc2cc(NC(=O)NC3CCCCC3)ccc2O[C@@H]1CN(C)Cc1ccc(Cl)c(Cl)c1 | 3 | 0 | ? | 105*
C[C@@H]1CCCCO[C@@H](CN(C)CC2CCCCC2)[C@@H](C)CN([C@H](C)CO)C(=O)c2cc(NC(=O)Nc3ccccc3)ccc2O1 | 19 | 0 | 20 | 122*
C[C@@H]1CCCCO[C@H](CN(C)S(=O)(=O)c2ccccc2)[C@@H](C)CN([C@H](C)CO)C(=O)c2cc(NC(=O)c3ccccc3)ccc2O1 | 3 | -2 | 4 | 4
Nc1nc(Cl)nc2c1ncn2C1OC(CO)[C@H](O)[C@H]1F (stereo partly specified) | 29 | -20 | 19 | 97*
O=C(CN1C(=O)c2ccccc2S1(=O)=O)Nc1ccc(N2CCOCC2)cc1 | 4 | · | · | 1
C[C@@H]1CN([C@@H](C)CO)C(=O)Cc2cc(NC(=O)CCC(F)(F)F)ccc2O[C@@H]1CN(C)Cc1ccc(C(=O)Nc2ccccc2N)cc1 | 5 | 0 | · | 91*
C[C@H](CO)N1C[C@H](C)[C@H](CN(C)S(=O)(=O)c2ccc(Cl)cc2)Oc2c(NS(=O)(=O)c3ccc(F)cc3)cccc2C1=O | 7 | · | 70* | 2
